Sampled rows, rich in hits. Any-hit rate of the full collection: about 0.51%.
phage Ecoli inh = growth loss of phage-infected E. coli, primary screen, RecBCD inhibitor project, absorbance, with phage, HTS. inhibition, % at 11.9 µM. 0.26% of 360,000 active; in the data active means inhibition above about 11%
Tat export inh = E. coli Tat export inhibitors, primary screen, MC4100, TorA-mCherry reporter, fluorescence, single point; inhibition, % at 10 µM; 0.036% of 340,000 active; AID 488895, 2010;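 active means mean replicate inhibition at least 50% and at least half of replicates individually reaching 50%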;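 further: exported cargo escapes ClpAP degradation while cytoplasmic cargo is degraded and loses fluorescence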
AddAB inh = growth inhibition of E. coli expressing H. pylori AddAB, primary screen, AddAB inhibitor project, absorbance; inhibition, % at 11.9 µM; AID 435030, 2010; 0.29% of 330,000 active; in the data active means inhibition above about 12%
E coli growth-1 = E. coli V3065 growth inhibition, primary screen, counter-screen for AddAB inhibitor project, absorbance, OD600 | 18 h | inhibition, % at 11.9 µM | 0.27% of 330,000 active | AID 449728, 2010;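 active means inhibition above the campaign's mean inhibition across all tested compounds plus 3 SD, cut at about 9.9% in these data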;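 further: uninfected addAB+ strain grown without phage in ampicillin broth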
E coli growth-2 = E. coli growth inhibition, primary screen, OD600 | AID 1053175, 2014 | OD600 absorbance (no concentration beside the values) | Escherichia coli growth, 23 h; active compounds read low | 0.21% of 330,000 active;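 active means OD600 absorbance below the run mean of sample wells minus 3.6 SD, in any replicate, cut at about 0.56 in these data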
AddAB confirm = growth loss of phage-infected E. coli expressing H. pylori AddAB, confirmation, AddAB inhibitor project, absorbance, E. coli V3065, T4 phage, triplicate. shares compounds with AddAB inh. OD; T4 phage with gene 2 nonsense mutations. inhibition, % at 11.9 µM. 64% of 880 active;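 active means mean inhibition above a set limit taken from the earlier primary screen, cut at about 13% in these data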;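 further: higher means less bacterial growth since AddAB block lets phage replicate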
RecBCD counter = growth loss of RecBCD+ E. coli with mutant T4 phage, counter-screen for AddAB inhibitor project, absorbance, V66 E. coli; shares compounds with AddAB inh; OD growth; inhibition, % at 11.9 µM; 73% of 880 active; AID 488955, 2010;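 active means mean inhibition above the mean of solvent-only control wells plus 3 SD, cut at about 4% in these data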;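 further: optical density read after an 18 h incubation at 37 °C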
Bact viability = bacterial viability inhibition counter-screen, confirmation, counter-screen for AddAB inhibitor project, absorbance; shares compounds with AddAB inh; absorbance (AddAB counterscreen); inhibition, % at 11.9 µM; 35% of 880 active; AID 488956, 2010; in the data active means inhibition above about 25%
RecBCD conf = growth loss of phage-infected RecBCD+ E. coli, confirmation, RecBCD inhibitor project, absorbance, E. coli V66, T4 gene 2 phage. 45% of 890 active. E. coli V66 + T4 2- phage, growth OD. shares compounds with phage Ecoli inh. AID 651982, 2013. inhibition, % at 11.9 µM;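 active means mean inhibition over triplicates exceeding the hit threshold derived in the original primary screen, cut at about 11% in these data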
Ecoli viability = E. coli viability inhibition, counter-screen for RecBCD inhibitor project, absorbance, high throughput. shares compounds with phage Ecoli inh. absorbance (OD) growth. inhibition, % at 11.9 µM. 29% of 890 active. AID 651983, 2013; in the data active means inhibition above about 20%;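 further: E. coli strain V66 grown with compound alone and no phage infection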
AddAB counter = growth loss of phage-infected AddAB-carrying E. coli, confirmation, counter-screen for RecBCD inhibitor project, absorbance, E. coli V3065, T4 phage; shares compounds with phage Ecoli inh; E. coli expressing H. pylori AddAB + T4 phage, OD growth; gene 2 mutant T4, recBCD-deleted host; inhibition, % at 11.9 µM; 45% of 890 active; AID 651984, 2013;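 active means mean inhibition above the solvent-only control wells' mean plus 3 SD, cut at about 22% in these data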;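 further: higher means less bacterial growth from phage killing when AddAB is blocked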
Of the large screens only hits and unclear results are named; the others gave an inactive call (follow-up assays come after a bar, where shown).

CN=c1scc(C)n1N=Cc1cc(Br)c(O)c(OC)c1	none (no result: phage Ecoli inh, Tat export inh, AddAB inh, E coli growth-1)
COc1ccc(C)cc1NC(=O)NNC(=O)c1cc2ccccc2cc1O	phage Ecoli inh 13, AddAB inh 16, E coli growth-1 15 | AddAB confirm 17 | RecBCD counter 14 | Bact viability inactive | RecBCD conf inactive | Ecoli viability inactive | AddAB counter inactive
C=CCc1cccc(/C=N/NC(=O)CCC(=O)Nc2ccc(F)cc2)c1O	phage Ecoli inh 13, AddAB inh 13, E coli growth-1 11 (no result: E coli growth-2) | AddAB confirm 14 | RecBCD counter 16 | Bact viability inactive | RecBCD conf inactive | Ecoli viability inactive | AddAB counter inactive
Cc1c(C=NNC(=O)CNc2ccccc2)c2ccccn2c1C(=O)c1ccncc1	none (no result: phage Ecoli inh, Tat export inh, AddAB inh, E coli growth-1)
CC1CN(C(C)CO)C(=O)Cc2cc(NC(=O)CCC(F)(F)F)ccc2OC1CN(C)C(=O)Nc1ccc(F)cc1 (stereo not given)	none (no result: phage Ecoli inh, Tat export inh, AddAB inh, E coli growth-1)
CC[C@H]1OC(=O)[C@H](C)[C@@H](O[C@H]2C[C@@](C)(OC)[C@@H](O)[C@H](C)O2)[C@H](C)[C@@H](O[C@@H]2O[C@H](C)C[C@H](N(C)C)[C@H]2O)[C@](C)(O)C[C@@H](C)CN(C)[C@H](C)[C@@H](O)[C@]1(C)O	phage Ecoli inh 101, Tat export inh 121, AddAB inh 100, E coli growth-1 101 (no result: E coli growth-2) | AddAB confirm 99 | RecBCD counter 101 | Bact viability 102 | RecBCD conf 103 | Ecoli viability 104 | AddAB counter 104
O=C(/C=C/c1cccs1)NC(=S)NNC(=O)c1ccccc1O	phage Ecoli inh 21, AddAB inh 26, E coli growth-1 22 | AddAB confirm 19 | RecBCD counter 22 | Bact viability inactive | RecBCD conf inactive | Ecoli viability inactive | AddAB counter 23
COc1cc(C=NNC(=O)c2ccc(CN3c4cccc5cccc(c45)S3(=O)=O)cc2)cc(OC)c1O	none (no result: phage Ecoli inh, Tat export inh, AddAB inh, E coli growth-1)
c1ccc(Nc2ccccc2Nc2ccccn2)nc1	none
Nc1ncn(C2CC(O)C(CO)O2)c(=O)n1 (stereo not given)	none (no result: phage Ecoli inh, Tat export inh, AddAB inh, E coli growth-1)
O=C(O)c1ccc(NC(=S)NCc2ccccc2)cc1	none
Cc1ccc(S(=O)(=O)N2CCC(C(=O)NN=Cc3cccn3C)CC2)cc1	none (no result: phage Ecoli inh, Tat export inh, AddAB inh, E coli growth-1)
CC(C)N1CCc2c(sc(NC(=O)c3nc4ccccc4s3)c2C(N)=O)C1	none
Cc1cc(C)c2c(N=NN3CCOCC3)[nH]nc2n1	phage Ecoli inh 12, AddAB inh 77, E coli growth-1 17 | AddAB confirm 71 | RecBCD counter 4.2 | Bact viability 33 | RecBCD conf inactive | Ecoli viability inactive | AddAB counter 32
Nc1[nH]c(=O)ncc1F	phage Ecoli inh 29, AddAB inh 28, E coli growth-1 19 | AddAB confirm 45 | RecBCD counter 20 | Bact viability 44 | RecBCD conf 32 | Ecoli viability 24 | AddAB counter 52
Cc1ccc(C(=O)Nc2nnc(-c3ccco3)o2)cc1C	none
O=C(NNC(=O)c1cc2ccccc2cc1O)Nc1ccc(Br)cc1	phage Ecoli inh 15, AddAB inh 15, E coli growth-1 11 | AddAB confirm 14 | RecBCD counter 17 | Bact viability inactive | RecBCD conf inactive | Ecoli viability inactive | AddAB counter inactive
COc1ccc(C(=O)NC(=S)NNC(=O)c2ccccc2O)cc1	phage Ecoli inh 12, AddAB inh 15, E coli growth-1 18 | AddAB confirm 19 | RecBCD counter 23 | Bact viability inactive | RecBCD conf 12 | Ecoli viability inactive | AddAB counter 22
CCOc1cc(C=NNc2nc(-c3ccc(C)cc3)c(NC(C)=O)s2)ccc1O	none (no result: phage Ecoli inh, Tat export inh, AddAB inh, E coli growth-1)
COc1ccc(C2CC=C(C(=O)O)C(c3ccc(Cl)cc3)N2S(=O)(=O)c2ccc(Cl)cc2)cc1 (stereo not given)	none (no result: phage Ecoli inh, Tat export inh, AddAB inh, E coli growth-1)
C=CCc1cccc(/C=N/NC(=O)CNc2ccccc2OC)c1O	phage Ecoli inh 14, AddAB inh 13 (no result: E coli growth-2) | AddAB confirm 16 | RecBCD counter 10 | Bact viability inactive | RecBCD conf inactive | Ecoli viability inactive | AddAB counter inactive
O=C(NC(=S)NNC(=O)c1cc2ccccc2cc1O)c1ccco1	phage Ecoli inh 20, AddAB inh 15, E coli growth-1 17 (no result: E coli growth-2) | AddAB confirm 15 | RecBCD counter 24 | Bact viability inactive | RecBCD conf 14 | Ecoli viability inactive | AddAB counter inactive
c1ccc(-c2nnc(-c3ccccn3)nn2)nc1	none
CCCOc1ccccc1C=NNc1ccnc(=O)[nH]1	none (no result: phage Ecoli inh, Tat export inh, AddAB inh, E coli growth-1)
CC(C)(C)Nc1ncnc2sc(-c3ccccc3)cc12	none
COc1ccc2ccccc2c1C=NNC(=O)c1cc(C)[nH]n1	none (no result: phage Ecoli inh, Tat export inh, AddAB inh, E coli growth-1)
C=CCn1c(=O)c(C(=O)NCCNCC)c(O)c2ccccc21	none
CO[C@H]1/C=C/O[C@@]2(C)Oc3c(C)c(O)c4c(O)c(c(C=NN5CCN(C)CC5)c(O)c4c3C2=O)NC(=O)/C(C)=C\C=C\[C@H](C)[C@H](O)[C@@H](C)[C@@H](O)[C@@H](C)[C@H](OC(C)=O)[C@@H]1C	phage Ecoli inh 78, Tat export inh 78, AddAB inh 52, E coli growth-1 48 (no result: E coli growth-2) | AddAB confirm 59 | RecBCD counter 58 | Bact viability 62 | RecBCD conf 80 | Ecoli viability 89 | AddAB counter 102

Screening data deposited in PubChem by several laboratories.
